Rows were chosen to be rich in hits. Some 8.2% of all compounds tested hit in one or more screens of this group.
MCF10A rereplic = A quantitative high throughput screen for small molecules that induce DNA re-replication in MCF 10a normal breast cells. MCF 10A DNA re-replication, Hoechst nuclear intensity, 48 h. Potency, µM (doses to about 46.1 µM), without a hit: at the highest dose activity, positive = re-replication, actives largely listed as activators. actives 2.9% (n = 350,000). AID 624296, 2012; further: % of control where 0% means no effect; nearly all actives have a fitted effect of over 50% in size
ELG1 repair inh = qHTS screen for small molecules that inhibit ELG1-dependent DNA repair in human embryonic kidney (HEK293T) cells expressing luciferase-tagged ELG1; HEK293T ELG1-luciferase reporter, luminescence, 16 h; DNA damage induced by 5-fluorouridine; actives 2.3% (n = 330,000); Potency, µM (highest dose often 46.1 µM), inactives show top-dose activity change, negative = inhibition, usual class: inhibitors; AID 504467, 2011; further: on the % scale 0 is the no-effect control and ±100 the full control effect; nearly all actives have a fitted effect of over 55% in size
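5-Fluorouridine DNA damage + compound/DMSO, 2,000 cells/well, 16 h, 37 °C/5% CO2. ONE-Glo, 30 min RT, luminescence. Readout = decrease in reporter signal.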
KB-3-1 tox = qHTS assay for MDR1-selective chemotherapeutics: Primary screen using the parental adenocarcinoma cell KB-3-1. KB-3-1 viability, CellTiter-Glo ATP luminescence, 72 h. Potency, µM (titrated, usually from 46.1 µM), hits mostly cytotoxic. actives 1.4% (n = 400,000). AID 1347075, 2019; further: on the % scale 0 is the no-effect control and ±100 the full control effect; nearly all actives have a fitted effect of over 60% in size
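Viability of parental KB-3-1 cells, measured by CellTiter-Glo luminescence, followed a 72 h incubation at 37 °C with pinned compounds in phenol-red-free DMEM containing 10% FBS.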
KB-V1 MDR tox = qHTS assay for MDR1-selective chemotherapeutics: Primary screen using the drug-selected MDR subline cells KB-V1. actives 3.4% (n = 400,000). Potency, µM (titrated, usually from 46.1 µM), actives largely listed as cytotoxic. AID 1347076, 2019. KB-V1 MDR cells viability, CellTiter-Glo, 72 h; further: on the % scale 0 is the no-effect control and ±100 the full control effect; nearly all actives have a fitted effect of over 60% in size
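Cytotoxicity via CellTiter-Glo luminescence after 72 h compound exposure at 37 degrees C. Cells: drug-selected KB-V1 line, DMEM phenol-red free plus 10% FBS. Compounds tested at multiple concentrations; normalized data fitted to concentration-effect curves.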
SW480 rereplic = A quantitative high throughput screen for small molecules that induce DNA re-replication in SW480 colon adenocarcinoma cells. SW480 DNA re-replication, Hoechst DNA content imaging, 48 h. AID 624297, 2012. Potency, µM (top dose mostly 46.1 µM), for inactives: top-dose re-replication activation, actives largely listed as activators. actives 1.8% (n = 340,000); further: % of control where 0% means no effect; nearly all actives have a fitted effect of over 55% in size
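Quantitative HTS format with DMSO vehicle controls; 48 hr drug incubation at 37 C, then 40 min Hoechst staining and scanning imager measurement at 405 nm excitation.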
ELG1 FLuc counter = qHTS screen for small molecules that inhibit ELG1-dependent DNA repair: Hit Confirmation in Cell-Based Luciferin Assay. actives 3% (n = 350). Potency, µM (highest dose often 46.1 µM), for inactives: at the highest dose activity change, negative = inhibition, actives largely listed as inhibitors. cell-free firefly luciferase luminescence counter-screen, ViewLux. shares compounds with ELG1 repair inh; further: on the % scale 0 is the no-effect control and ±100 the full control effect
ELG1 Luc conf = HTS assay for small molecules that inhibit ELG1-dependent DNA repair in human embryonic kidney (HEK293T) cells expressing luciferase-tagged ELG1: Hit Confirmation; shares compounds with ELG1 repair inh; HEK293T ELG1-luciferase levels, luminescence; cells co-treated with 5-fluorouridine; Potency, µM (series often up to 46.1 µM), for the others: at the top dose activity change, negative = inhibition, hits mostly inhibitors; actives 68% (n = 670); AID 624248, 2012; further: on the % scale 0 is the no-effect control and ±100 the full control effect; nearly all actives have a fitted effect of over 55% in size
Target sequence (Q96QE3 whole entry, looked up): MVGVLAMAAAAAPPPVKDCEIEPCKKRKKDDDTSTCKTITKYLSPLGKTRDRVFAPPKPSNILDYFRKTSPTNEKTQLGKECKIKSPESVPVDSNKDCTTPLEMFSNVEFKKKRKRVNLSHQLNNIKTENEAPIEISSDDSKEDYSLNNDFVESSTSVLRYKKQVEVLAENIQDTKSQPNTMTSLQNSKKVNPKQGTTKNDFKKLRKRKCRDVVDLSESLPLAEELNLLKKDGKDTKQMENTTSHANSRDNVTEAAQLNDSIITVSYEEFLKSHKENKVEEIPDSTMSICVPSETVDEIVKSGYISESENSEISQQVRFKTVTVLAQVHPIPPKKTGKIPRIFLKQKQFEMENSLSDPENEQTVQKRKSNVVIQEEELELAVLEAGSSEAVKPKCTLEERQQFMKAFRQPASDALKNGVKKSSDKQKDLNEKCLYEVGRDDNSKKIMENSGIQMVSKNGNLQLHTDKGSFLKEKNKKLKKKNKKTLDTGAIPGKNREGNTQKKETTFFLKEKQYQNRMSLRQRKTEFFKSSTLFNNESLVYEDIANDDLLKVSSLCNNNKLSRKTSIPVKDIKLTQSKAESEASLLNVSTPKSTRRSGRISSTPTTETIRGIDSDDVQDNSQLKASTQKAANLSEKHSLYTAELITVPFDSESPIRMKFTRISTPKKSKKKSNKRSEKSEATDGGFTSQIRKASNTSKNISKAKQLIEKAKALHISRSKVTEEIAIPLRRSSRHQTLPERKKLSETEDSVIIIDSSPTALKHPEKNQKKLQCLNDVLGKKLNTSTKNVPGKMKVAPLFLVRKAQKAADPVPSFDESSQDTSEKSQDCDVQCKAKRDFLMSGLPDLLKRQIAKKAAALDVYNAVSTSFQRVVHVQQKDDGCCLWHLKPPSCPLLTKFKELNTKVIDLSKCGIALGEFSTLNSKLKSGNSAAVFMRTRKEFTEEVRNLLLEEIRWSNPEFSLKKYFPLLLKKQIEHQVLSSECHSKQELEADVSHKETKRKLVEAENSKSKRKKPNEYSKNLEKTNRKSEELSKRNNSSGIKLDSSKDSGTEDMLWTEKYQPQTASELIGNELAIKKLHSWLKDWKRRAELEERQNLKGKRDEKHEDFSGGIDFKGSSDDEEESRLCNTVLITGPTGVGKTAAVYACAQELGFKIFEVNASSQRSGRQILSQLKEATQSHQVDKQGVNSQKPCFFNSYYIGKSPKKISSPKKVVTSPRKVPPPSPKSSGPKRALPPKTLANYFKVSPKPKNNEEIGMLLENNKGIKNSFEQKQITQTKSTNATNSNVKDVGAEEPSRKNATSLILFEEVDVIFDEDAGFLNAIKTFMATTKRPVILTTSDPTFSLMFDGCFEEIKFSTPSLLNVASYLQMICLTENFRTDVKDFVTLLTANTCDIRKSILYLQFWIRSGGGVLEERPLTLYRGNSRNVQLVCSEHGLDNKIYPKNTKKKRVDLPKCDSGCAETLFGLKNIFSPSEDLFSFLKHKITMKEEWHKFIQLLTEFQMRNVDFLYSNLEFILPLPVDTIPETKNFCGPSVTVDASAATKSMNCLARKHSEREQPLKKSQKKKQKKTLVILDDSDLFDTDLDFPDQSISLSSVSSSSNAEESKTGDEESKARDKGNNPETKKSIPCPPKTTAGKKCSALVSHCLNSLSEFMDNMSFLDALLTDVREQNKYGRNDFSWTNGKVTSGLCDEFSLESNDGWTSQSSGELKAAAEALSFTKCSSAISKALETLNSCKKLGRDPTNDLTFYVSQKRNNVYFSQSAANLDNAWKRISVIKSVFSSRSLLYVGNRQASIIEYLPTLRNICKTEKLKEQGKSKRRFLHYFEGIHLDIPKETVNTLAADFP
ELG1-Luc MMS = MMS-stimulated human ELG1 repair inhibition, confirmed | shares compounds with ELG1 repair inh | HEK293T luciferase-tagged ELG1 level, MMS stimulated | Potency, µM (doses to about 46.1 µM), for the others: at the top dose activity change, negative = inhibition, usual class: inhibitors | actives 53% (n = 670) | AID 624249; further: on the % scale 0 is the no-effect control and ±100 the full control effect; nearly all actives have a fitted effect of over 60% in size
ELG1 5FU viab = qHTS screen for small molecules that inhibit ELG1-dependent DNA repair: Hit Confirmation with 5FU Viability; AID 624250, 2012; shares compounds with ELG1 repair inh; Potency, µM (doses to about 46.1 µM), without a hit: at the highest dose activity change, negative = viability loss, usual class: cytotoxic; 670 tested, under 10 active; cell viability with 5-FU, ELG1-dependent repair;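 further: ELG1-luc HEK293T cells cotreated with 5-fluorouridine at 10 µM final; viability measured 16 h after compound addition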
ELG1 MMS cell = qHTS screen for small molecules that inhibit ELG1-dependent DNA repair: Hit Confirmation with MMS Viability; Potency, µM (doses to about 46.1 µM), for the others: at the highest dose activity change, negative = viability loss, most hits filed as cytotoxic; AID 624251, 2012; shares compounds with ELG1 repair inh; Cell viability with MMS, ELG1-dependent DNA repair; actives 33% (n = 670);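 further: ELG1-luc HEK293T cells co-treated with 10 µM MMS; viability read 16 h after compound addition; on the % scale 0 is the no-effect control and ±100 the full control effect; nearly all actives have a fitted effect of over 60% in size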
Cell viab unstim = qHTS screen for small molecules that inhibit ELG1-dependent DNA repair: Hit Confirmation with Unstimulated Viability Assay | shares compounds with ELG1 repair inh | cell viability counter-screen, unstimulated, luminescence | Potency, µM (doses to about 45.9 µM), for the others: at the top dose activity change, negative = loss of viability, most hits filed as cytotoxic | actives 8% (n = 900) | AID 624252, 2012;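 further: compound exposure lasted 16 hours before reading; on the % scale 0 is the no-effect control and ±100 the full control effect; nearly all actives have a fitted effect of over 55% in size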
FLuc enzyme = qHTS screen for small molecules that inhibit ELG1-dependent DNA repair: Hit Confirmation in Biochemical Luciferin Assay; purified firefly luciferase, luminescence counter-screen; actives 10% (n = 350); Potency, µM (highest dose often 57.5 µM), inactives show top-dose activity, negative = inhibition, usual class: inhibitors; shares compounds with ELG1 repair inh; further: on the % scale 0 is the no-effect control and ±100 the full control effect
The depositor's hits bear a star; i = inactive; ? = inconclusive; nt = no result shown; [ ] = another dose, or the depositor's remark. The call rests on the fitted dose curve; in most records, active means well fitted curve in the direction sought with a large enough effect; inconclusive means small, poorly fitted or top-dose-only effect, or another doubt; inactive means no such curve, though single readings can be large; an effect the other way counts as inactive or inconclusive. Potency means the concentration at half of the fitted maximal effect.

SMILES	MCF10A rereplic	ELG1 repair inh	KB-3-1 tox	KB-V1 MDR tox	SW480 rereplic	ELG1 FLuc counter	ELG1 Luc conf	ELG1-Luc MMS	ELG1 5FU viab	ELG1 MMS cell	Cell viab unstim	FLuc enzyme
COc1ccc(OCC(=O)N2CCN(C/C=C/c3ccccc3)CC2)cc1	29.0%	?	i	i	-3.6%	nt	nt	nt	nt	nt	nt	nt
CC1C(OC(=O)CCC(=O)NC(C)(C)CO)O[C@H]2OC3(C)CC[C@H]4[C@H](C)CCC1C24OO3 (some centres undefined)	29.8%	1.16µM*	10.3µM*	13µM*	?	nt	?	?	-4.6%	?	?	nt
CCc1ccccc1NC(=O)c1cccn(Cc2ccccc2F)c1=O	nt	nt	i	i	nt	nt	nt	nt	nt	nt	nt	nt
CCCNc1oc(-c2cccc3ccccc23)nc1C#N	?	?	i	i	-6.5%	nt	nt	nt	nt	nt	nt	nt
Cn1sc(Cl)cc1=O	10.7%	nt	nt	nt	-7.2%	nt	nt	nt	nt	nt	nt	nt
COC1C(O)C(C)O[C@H](OC2CC[C@@]3(C=O)C4CC[C@]5(C)C(C6=CC(=O)OC6)CC[C@@]5(O)C4CC[C@@H]3C2)C1O (some centres undefined)	nt	nt	nt	nt	nt	?	0.177µM*	0.0706µM*	0.25µM*	0.158µM*	0.0445µM*	?
C[C@H](N)Cc1ccccc1	0.4%	nt	nt	nt	2.4%	nt	nt	nt	nt	nt	nt	nt
COc1cc2c(cc1OC)[C@@H]1C(=O)c3ccc4c(c3OC1CO2)CC(C(C)C)O4 (some centres undefined)	nt	nt	nt	nt	nt	?	25µM*	0.0445µM*	-21.7%	0.0397µM*	?	-4.3%
CC1OC(O[C@@H]2C(O)CC(O[C@@H]3C(O)C[C@@H](OC4CC[C@]5(C)[C@H](CC[C@H]6[C@@H]5CC[C@]5(C)C(C7=CC(=O)OC7)C(O)C[C@@]65O)C4)OC3C)OC2C)CC(O)C1O (some centres undefined)	nt	nt	nt	nt	nt	nt	0.56µM*	0.315µM*	?	0.499µM*	0.199µM*	nt
CCOc1cccc(=NC2CCCCC2)c2c(C)n(C)c(C)c12	-0.6%	4.61µM*	18.4µM*	?	2.5%[9.22 µM]	nt	?	7.91µM*	?	7.91µM*	?	nt
CCOc1ccc(-c2c(C)n(-c3ccc(OCC)cc3)c3[n+]2CCCCC3)cc1	?	0.291µM*	1.64µM*	i	?	?	?	0.5µM*	?	0.445µM*	5µM*	-7.6%
C[C@]12C=CC(=O)C=C1CC[C@@H]1[C@@H]2CC[C@@]2(C)[C@H]1CC[C@]2(C)O	15.5%	nt	nt	nt	0.0%	nt	nt	nt	nt	nt	nt	nt
COc1ccccc1-c1nn2c(=O)cc(CN3CCN(C(=O)COc4ccccc4Cl)CC3)nc2s1	nt	nt	i	i	nt	nt	nt	nt	nt	nt	nt	nt
C[C@@]12CCC(=O)C=C1C=C[C@H]1[C@H]3CC[C@](O)(CCC(=O)O)[C@]3(C)CC[C@@H]12	2.7%[20.6 µM]	nt	nt	nt	-4.0%[20.6 µM]	nt	nt	nt	nt	nt	nt	nt
COC[C@H]([C@@H](O)[C@@H](O)C(=O)NCC[C@@H](C)c1nc(/C=C/C[C@H]2OC3(C[C@H](O)[C@H]2C)OC([C@@H](C[C@@H](O)[C@@H](C)[C@@H](O)[C@@H](C)/C=C(C)/C(C)=C/C=C/C(C)=C\C#N)OC)[C@@H](OP(=O)(O)O)C3(C)C)co1)N(C)C (some centres undefined)	nt	nt	nt	nt	nt	0.5µM*	0.141µM*	0.0889µM*	1.77µM*	0.0792µM*	0.158µM*	-1.0%
CCOC(=O)c1ccc(NC(=O)c2nc[nH]c2C(=O)NCCNC(=O)c2[nH]cnc2C(=O)Nc2ccc(C(=O)OCC)cc2)cc1	-13.2%	0.517µM*	i	?	3.5%	?	0.792µM*	1.41µM*	?	?	-21.2%	?
COC(=O)c1c(NC(=O)C2CC=CCC2C(=O)O)sc2c1CCCCC2 (centres undefined)	15.6%	?	i	i	1.6%	nt	nt	nt	nt	nt	nt	nt
CCCCN=C[C@]12CCC(O)CC1(O)CCC1[C@@H]2CC[C@]2(C)[C@H](C3C=CC(=O)O3)CCC12O (some centres undefined)	?	1.03µM*	0.231µM*	0.517µM*	2.31µM*	?	1.58µM*	0.889µM*	?	1.99µM*	0.629µM*	-3.0%
COc1ccc(C[C@H]2NC[C@H](O)[C@H]2OC(C)=O)cc1	?	nt	0.326µM*	0.411µM*	2.7%[1.84 µM]	0.0126µM*	0.0561µM*	0.025µM*	-12.0%	0.05µM*	0.0112µM*	-2.0%
